Results on 155 variants are retold here after a collection of fitness landscapes (doi:10.1126/science.1257360).

The chains are these.
B1: PhoQ; a variant is named by its letters at X, in order, P23837 (parent)
chain: MKKLLRLFFPLSLRVRFLLATAAVVLVLSLAYGMVALIGYSVSFDKTTFRLLRGESNLFYTLAKWENNKLHVELPENIDKQSPTMTLIYDENGQLLWAQRDVPWLMKMIQPDWLKSNGFHEIEADVNDTSLLLSGDHSIQQQLQEVREDDDDAEMTHSVAVNVYPATSRMPKLTIVVVDTIPVELKSSYMVWSWFIYVLSANLLLVIPLLWVAAWWSLRPIEALAKEVRELEEHNRELLNPATTRELTSLVRNLNRLLKSERERYDKYRTTLTDLTHSLKTPLXXLQXXLRSLRSEKMSVSDAEPVMLEQISRISQQIGYYLHRASMRGGTLLSRELHPVAPLLDNLTSALNKVYQRKGVNISLDISPEISFVGEQNDFVEVMGNVLDNACKYCLEFVEISARQTDEHLYIVVEDDGPGIPLSKREVIFDRGQRVDTLRPGQGVGLAVAREITEQYEGKIVAGESMLGGARMEVIFGRQHSAPKDE

In all, about 140,000 sequences were measured (“enrichment ratio after two sorts for PhoP signalling”: median about 0, highest 2% from about 11 on). For the sample, the highest values were picked, then their nearest neighbours and some sequences at random. A value given as a limit tells only on which side of the number the result lay.

The variants in the test derive from B1. In words: enrichment ratio after two sorts for PhoP signalling (ratio (wild type AVST 3.29)); higher = more functional. Particulars: with PhoP (E. coli).
For the variant SGVM, the enrichment ratio was found to be 13.3. With SGVQ, the enrichment ratio was determined as 20.5. The value for SGGM was 8.79; that for TGVQ was 7.73; that for SGWM was 9.28. For SGGG, the enrichment ratio is no more than 0.25. On to HQTQ, for which the enrichment ratio was no more than 0.25. Regarding KFHQ, the enrichment ratio was no more than 0.25. Take PSSG: the enrichment ratio is no more than 0.25. The value for AGQH was no more than 0.25. HPFG: the enrichment ratio was no more than 0.25. The value for NWHP was no more than 0.25; that for LKHK was no more than 0.25. Then KCCM, with no more than 0.25. The value for FCCM was no more than 0.25; that for KSCM was no more than 0.25. On to NSCM, for which the enrichment ratio is no more than 0.25. RSCM: the enrichment ratio is no more than 0.25.

For VCCM, the enrichment ratio was 13.1.

On to MMCM, for which the enrichment ratio was no more than 0.25. In the case of TSCM, the enrichment ratio came to 25.8. For the variant FSCM, the enrichment ratio came to 16.6. The value for VSCK was no more than 0.25.

For LCCM, the enrichment ratio was no more than 0.25. Consider VSCM, for which the enrichment ratio turned out to be 13.1.

For the variant LKST, the enrichment ratio is no more than 0.25. Then GVIN, with no more than 0.25. Then MQIN, with no more than 0.25; and QHSN, with no more than 0.25. As for YAPD, the enrichment ratio was no more than 0.25. Turning to QLGK, the enrichment ratio was 3.11. Then MDFQ, with no more than 0.25; and VNCM, with 4.53; and YRCM, with no more than 0.25. The value for SSCK was 4.35; that for YSCK was no more than 0.25; that for YSCM was 12.8. The value for SSCM was 19; that for AINP was no more than 0.25. For SWTQ, the enrichment ratio was no more than 0.25. Then HGMH, with no more than 0.25. Turning to TGMH, the enrichment ratio was 14.5.

With THMH, the enrichment ratio was found to be 13.2. Then RGMH, with no more than 0.25; and AYMH, with no more than 0.25. The value for NHMH was no more than 0.25; that for AGMH was 26; that for AGWR was no more than 0.25.

In the case of AHMH, the enrichment ratio was no more than 0.25. As for PWRH, the enrichment ratio is no more than 0.25. DSMV: the enrichment ratio was no more than 0.25. ALNP: the enrichment ratio was no more than 0.25.

ILLI: the enrichment ratio was no more than 0.25. The value for IWRF was no more than 0.25; that for LDDP was no more than 0.25; that for NHCF was no more than 0.25.

As to PLCF, the enrichment ratio was no more than 0.25.

For the variant AMCF, the enrichment ratio amounted to 12.3.

As for AICF, the enrichment ratio came out at 13.5. Then WICF, with no more than 0.25.

NICF: the enrichment ratio is no more than 0.25. Then AKCF, with 1.73; and SHCF, with 7.35. Turning to MMCF, the enrichment ratio was no more than 0.25. Then ALCF, with 13.2; and NMCF, with no more than 0.25; and THCF, with 17.5.

For IASH, the enrichment ratio was no more than 0.25.

Take FYVH: the enrichment ratio is no more than 0.25. Take ESKG: the enrichment ratio was no more than 0.25. Then WMCQ, with no more than 0.25; and VWMT, with no more than 0.25; and PQSG, with no more than 0.25. The value for VPYN was no more than 0.25; that for AAPG was no more than 0.25; that for DMIH was no more than 0.25. Take MFGN: the enrichment ratio is no more than 0.25.

On to SAAI, for which the enrichment ratio amounted to 7.86. IQAI: the enrichment ratio is no more than 0.25. The value for SKFA was no more than 0.25; that for WLAI was no more than 0.25; that for SQAI was 15.1. Then SLAI, with 15.7; and VLAI, with no more than 0.25. Consider SKAI, for which the enrichment ratio turned out to be 14.

Take SKPA: the enrichment ratio was no more than 0.25. With YGYC, the enrichment ratio is no more than 0.25. With YRGI, the enrichment ratio was no more than 0.25. The value for YDSS was no more than 0.25. The value for AHPL was no more than 0.25; that for RPNK was no more than 0.25. The value for QELE was no more than 0.25; that for SQLE was 16.5. For SPLE, the enrichment ratio was no more than 0.25.

Turning to SELE, the enrichment ratio was 21.5. The value for KSLE was no more than 0.25. The value for NELE was no more than 0.25; that for SFLE was no more than 0.25. With SEVE, the enrichment ratio is 6.62.

For the variant DPLE, the enrichment ratio is no more than 0.25. Then FELE, with 20.4; and KYLE, with no more than 0.25; and SSLE, with 12.

As to LDMG, the enrichment ratio was no more than 0.25. The value for LDRD was no more than 0.25. Then SKTY, with no more than 0.25; and FKIR, with no more than 0.25; and PKAM, with no more than 0.25. Then NVYD, with no more than 0.25; and IGIE, with no more than 0.25; and KYVT, with no more than 0.25.

As for PQLS, the enrichment ratio is no more than 0.25. Then PYIW, with no more than 0.25.

With LTLE, the enrichment ratio was no more than 0.25. As to GTLE, the enrichment ratio is 14.3.

As to GQLE, the enrichment ratio stood at 14.3. The value for YTLE was 3.23; that for GYLE was no more than 0.25. Then WQLE, with no more than 0.25.

With TWHD, the enrichment ratio is no more than 0.25.

In the case of YYAE, the enrichment ratio is no more than 0.25. The value for KCKS was no more than 0.25; that for HTMI was 1.06. Then WRCP, with no more than 0.25; and FWNS, with no more than 0.25; and AVTM, with 12.4. Turning to AVPM, the enrichment ratio turned out to be 1.53. As for AVGM, the enrichment ratio is 3.94. Then AVMH, with 11.8; and AVWM, with no more than 0.25; and AVTH, with 9.18. The value for AVWR was no more than 0.25. For the variant AVAM, the enrichment ratio came out at 3.19. Regarding AVSH, the enrichment ratio turned out to be 12.4. The value for AVCV was 5.84. With AVCC, the enrichment ratio is 8.73. As for AVCK, the enrichment ratio is 16.2.

Consider MFGF, for which the enrichment ratio was no more than 0.25. Then LYKG, with no more than 0.25.

As to ASIY, the enrichment ratio was 3.82.

Turning to VFVG, the enrichment ratio is no more than 0.25. The value for DYAM was no more than 0.25.

With DHDS, the enrichment ratio was no more than 0.25. Consider NVCH, for which the enrichment ratio is no more than 0.25.

AVAT: the enrichment ratio was no more than 0.25. Then TVAH, with 3.22. The value for FVCM was 2.91. For AVAH, the enrichment ratio stood at 13.4. The value for AVCM was 15.4; that for AVTI was 10.4; that for NVCM was no more than 0.25.

For the variant NVCG, the enrichment ratio was no more than 0.25. As to PVCG, the enrichment ratio was no more than 0.25. Take AVCH: the enrichment ratio was 13. With AVCG, the enrichment ratio came to 16.
